Results reported in PubChem BioAssay.

Target: 6-phosphogluconate dehydrogenase, decarboxylating (Homo sapiens) (UniProt P52209)
Assay: inhibition of human phosphogluconate dehydrogenase – biochemical, recombinant enzyme, NADPH absorbance, primary screen (AID 1159550)
Conditions: recombinant 6PGD, NADPH absorbance 341 nm; at 10 µM; stronger effect = higher value;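 active = at least 20% inhibition of 6-phosphogluconate dehydrogenase activity; inactive = the rest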

Chain of 6-phosphogluconate dehydrogenase, decarboxylating (Homo sapiens) (P52209 whole entry, looked up): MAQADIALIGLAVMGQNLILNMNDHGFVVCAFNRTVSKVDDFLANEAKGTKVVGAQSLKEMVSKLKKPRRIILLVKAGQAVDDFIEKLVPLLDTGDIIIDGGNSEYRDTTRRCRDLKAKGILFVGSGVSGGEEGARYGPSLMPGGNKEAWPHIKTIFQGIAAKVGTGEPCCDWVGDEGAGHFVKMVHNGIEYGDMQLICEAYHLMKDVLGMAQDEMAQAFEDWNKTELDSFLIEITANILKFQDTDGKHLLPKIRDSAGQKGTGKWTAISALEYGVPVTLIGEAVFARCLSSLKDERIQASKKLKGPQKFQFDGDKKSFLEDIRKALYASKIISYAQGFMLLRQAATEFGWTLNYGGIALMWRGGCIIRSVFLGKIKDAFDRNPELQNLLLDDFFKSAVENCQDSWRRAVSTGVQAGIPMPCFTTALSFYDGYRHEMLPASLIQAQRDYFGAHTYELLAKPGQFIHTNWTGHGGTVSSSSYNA

inhibition, inactive:
O=C(O)c1c2ccccc2cc2ccccc12 -1.37%, CCCn1c(=O)c2[nH]c(C3CCCC3)nc2n(CCC)c1=O 11.4%, C=C1CC[C@@H]2[C@](C)(CO)[C@H](O)CC[C@@]2(C)[C@@H]1C/C=C1/C(=O)OC[C@H]1O -4.69%, CN[C@H](CC(C)C)C(=O)N[C@H]1C(=O)N[C@@H](CC(N)=O)C(=O)N[C@H]2C(=O)N[C@H]3C(=O)N[C@H](C(=O)N[C@H](C(=O)O)c4cc(O)cc(O)c4-c4cc3ccc4O)[C@H](O)c3ccc(c(Cl)c3)Oc3cc2cc(c3O[C@@H]2O[C@H](CO)[C@@H](O)[C@H](O)[C@H]2O[C@H]2C[C@](C)(N)[C@H](O)[C@H](C)O2)Oc2ccc(cc2Cl)[C@H]1O 3.51%, C=C(C)[C@@H]1CC[C@]2(C(=O)O)CC[C@]3(C)[C@H](CC[C@@H]4[C@@]5(C)CC[C@H](O)C(C)(C)[C@@H]5CC[C@]43C)[C@@H]12 0.445%, C[C@@H]1[C@H](O)[C@@H](C)/C=C/C=C/C=C/C=C/C=C/C=C/C=C/[C@H](O[C@@H]2O[C@H](C)[C@@H](O)[C@H](N)[C@@H]2O)C[C@@H]2O[C@](O)(C[C@@H](O)C[C@@H](O)[C@H](O)CC[C@@H](O)C[C@@H](O)CC(=O)O[C@H]1C)C[C@H](O)[C@H]2C(=O)O -10.9%, C=C1C(=O)O[C@H]2[C@H]1CC/C(C)=C/CC[C@@]1(C)O[C@@H]21 4.61%, COc1ccc(-c2cc(=O)c3c(O)cc(O[C@@H]4O[C@H](CO[C@@H]5O[C@@H](C)[C@H](O)[C@@H](O)[C@H]5O)[C@@H](O)[C@H](O)[C@H]4O)cc3o2)cc1O 7.55%, CC(C)(O)CC[C@@H](O)[C@](C)(O)[C@H]1CC[C@@]2(O)C3=CC(=O)[C@@H]4C[C@@H](O)[C@@H](O)C[C@]4(C)[C@H]3CC[C@]12C 8%, O=C(O)C1=CCCNC1 -3.98%, Nc1ccn([C@@H]2O[C@H](CO)[C@@H](O)[C@H]2O)c(=O)n1 -4.47%, O=C(O)Cc1nn(Cc2ccc(Br)cc2F)c(=O)c2ccccc12 11.5%, COc1cc([C@@H]2c3cc4c(cc3[C@@H](O[C@@H]3O[C@@H]5CO[C@@H](c6cccs6)O[C@H]5[C@H](O)[C@H]3O)[C@H]3COC(=O)[C@H]23)OCO4)cc(OC)c1O -2.92%, COc1cc(NS(C)(=O)=O)ccc1Nc1c2ccccc2nc2ccccc12 -14.7%, CC(C)(S)[C@@H](N)C(=O)O 5.83%, C[C@H](CCC(=O)O)[C@H]1CC[C@H]2[C@@H]3[C@H](O)C[C@@H]4C[C@H](O)CC[C@]4(C)[C@H]3CC[C@]12C -1.04%, CCC(=O)NCC[C@@H]1CCc2ccc3c(c21)CCO3 11.8%, CCC[C@@H]1C[C@@H](C(=O)N[C@@H]([C@H]2O[C@H](SC)[C@H](O)[C@@H](O)[C@H]2O)[C@H](C)Cl)N(C)C1 8.56%, O=C1c2c(O)cccc2[C@H]([C@@H]2O[C@H](CO)[C@@H](O)[C@H](O)[C@H]2O)c2cc(CO)cc(O)c21 -1.53%, O=C(/C=C/c1ccc(O)c(O)c1)O[C@H](Cc1ccc(O)c(O)c1)C(=O)O -3.01%, O=C(O)c1cc(=O)c2ccc(Cl)cc2[nH]1 15.5%, CC[C@@]1(O)C[C@H](O[C@H]2C[C@H](N(C)C)[C@H](O[C@H]3C[C@H](O)[C@H](O[C@H]4CCC(=O)[C@H](C)O4)[C@H](C)O3)[C@H](C)O2)c2c(cc3c(c2O)C(=O)c2c(O)cccc2C3=O)[C@H]1C(=O)OC 13.5%, CC(=O)[C@H]1CC[C@H]2[C@@H]3CCC4=CC(=O)CC[C@]4(C)[C@H]3CC[C@]12C 14.1%, N=c1ccn2c(n1)O[C@H]1[C@H](O)[C@@H](CO)O[C@H]12 -4.99%, CC1(C)[C@@H](O)CC[C@]2(C)[C@H]3C(=O)C=C4[C@@H]5C[C@@](C)(C(=O)O)CC[C@]5(C)CC[C@@]4(C)[C@]3(C)CC[C@@H]12 6.1%, COc1ccc(CCC(=O)c2c(O)cc(O[C@@H]3O[C@H](CO)[C@@H](O)[C@H](O)[C@H]3O[C@@H]3O[C@@H](C)[C@H](O)[C@@H](O)[C@H]3O)cc2O)cc1O -14.9%, COC1=C(OC)C(=O)C(C/C=C(\C)CC/C=C(\C)CC/C=C(\C)CC/C=C(\C)CC/C=C(\C)CC/C=C(\C)CC/C=C(\C)CC/C=C(\C)CC/C=C(\C)CCC=C(C)C)=C(C)C1=O -47.9%, O=C(O)c1cc(=O)c2ccccc2[nH]1 9.19%, C[C@@]12C[C@@]3(O)O[C@@H](O1)[C@]1(COC(=O)c4ccccc4)[C@H]3C[C@@]12O[C@@H]1O[C@H](CO)[C@@H](O)[C@H](O)[C@H]1O -7.19%, CC(C)C[C@H]1C(=O)N2CCC[C@H]2[C@]2(O)O[C@](NC(=O)[C@@H]3C=C4c5cccc6[nH]c(Br)c(c56)C[C@H]4N(C)C3)(C(C)C)C(=O)N12 -9.44%, C[C@H]1C[C@H]2[C@@H]3CCC4=CC(=O)C=C[C@]4(C)[C@@]3(F)[C@@H](O)C[C@]2(C)[C@@]1(O)C(=O)CO -0.85%
